The list is not random: actives were taken first. Their share in the collection is about 7%.
PI5P4Ka inh = qHTS for Inhibitors of phosphatidylinositol 5-phosphate 4-kinase (PI5P4K); Phosphatidylinositol 5-phosphate 4-kinase type-2 alpha (Homo sapiens), P48426; PI5P4Kalpha enzyme, ADP-Glo luminescence, 60 min; stronger effect = lower value; max response, %; 1.2% of 330,000 active; active = max response of -50% or lower; inconclusive = between -30% and -50%; inactive = -30% or higher; also: value at the top dose of about 77 µM; % is scaled to controls: 0 for no effect and ±100 for the full control effect
Target sequence (P48426 whole entry, looked up): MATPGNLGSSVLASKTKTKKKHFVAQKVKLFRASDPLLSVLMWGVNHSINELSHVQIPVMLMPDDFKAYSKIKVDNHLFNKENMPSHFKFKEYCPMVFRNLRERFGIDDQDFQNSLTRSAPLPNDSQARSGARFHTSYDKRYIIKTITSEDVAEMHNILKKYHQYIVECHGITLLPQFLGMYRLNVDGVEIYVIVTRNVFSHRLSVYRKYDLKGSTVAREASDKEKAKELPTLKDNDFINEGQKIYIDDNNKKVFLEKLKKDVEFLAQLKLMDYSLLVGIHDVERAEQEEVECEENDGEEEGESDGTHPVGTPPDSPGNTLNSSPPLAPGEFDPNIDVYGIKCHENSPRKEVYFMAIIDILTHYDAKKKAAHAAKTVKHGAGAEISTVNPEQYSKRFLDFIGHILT
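Quantitative HTS of the MLSMR library against PI5P4Kalpha with substrate. ATP added last at 5 microM final; room temperature, 60 minutes. Remaining ATP depleted, ADP converted and read as luminescence.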
GCN5L2 inh = qHTS Assay for Inhibitors of GCN5L2; GCN5L2 HAT assay, ThioGlo1 CoA-SH fluorescence; Potency, µM (doses to about 58.9 µM), inactives show at the highest dose activity change, negative = inhibition, hits mostly inhibitors; 0.21% of 390,000 active; also: potency is read from the fitted curve at half-maximal effect; % is scaled to controls: 0 for no effect and ±100 for the full control effect
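ThioGlo1-coupled HAT assay: 20nM GCN5L2, 70uM acetyl-CoA, 75uM H3(1-25) peptide, pH 7.5. Fluorescence read at 340/540nm at start and after 20 min at room temperature.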
PLK1 PBD inh = qHTS for Inhibitors of PLK1-PDB (polo-like kinase 1 - polo-box domain): Primary Screen | AID 720504, 2013 | Plk1 PBD binding of FITC phosphopeptide, fluorescence polarization | Serine/threonine-protein kinase PLK1 (Homo sapiens), P53350 | 2.8% of 360,000 active | Potency, µM, for the others: max response, negative = inhibition, usual class: inhibitors; also: potency is read from the fitted curve at half-maximal effect; series mostly up to about 57 µM; % is scaled to controls: 0 for no effect and ±100 for the full control effect; nearly all actives have a fitted effect of over 65% in size
JMJD2A Tudor = qHTS Assay for Inhibitors of JMJD2A-Tudor Domain | AlphaScreen JMJD2A-Tudor / H3K4me3 peptide binding | Potency, µM (doses to about 114 µM), without a hit: at the top dose activity change, negative = inhibition, hits mostly inhibitors | 4.4% of 390,000 active | AID 504339, 2011; also: potency is read from the fitted curve at half-maximal effect; % is scaled to controls: 0 for no effect and ±100 for the full control effect; nearly all actives have a fitted effect of over 50% in size
BAZ2B block = qHTS Assay for Inhibitors of BAZ2B | Potency, µM (titrated, usually from 114 µM), for inactives: top-dose activity change, negative = inhibition, usual class: inhibitors | AlphaScreen BAZ2B-H3K14Ac peptide displacement | Bromodomain adjacent to zinc finger domain protein 2B (Homo sapiens), Q9UIF8 | 4.4% of 360,000 active; also: potency is read from the fitted curve at half-maximal effect; % is scaled to controls: 0 for no effect and ±100 for the full control effect; nearly all actives have a fitted effect of over 60% in size
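Protein-peptide AlphaScreen: BAZ2B 50 nM, b-H3K14Ac 50 nM, 1x PBS pH 7.4 + 0.01% Tween-20. Preincubation 30 min RT; cpd 30 min RT (top 110 uM); beads 20 min RT, light-protected.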
HP1b binding inh = HTS for Inhibitors of HP1-beta Chromodomain Interactions with Methylated Histone Tails | AID 540317, 2011 | 0.56% of 390,000 active | Potency, µM (highest dose often 114 µM), for inactives: at the highest dose activity change, negative = inhibition, hits mostly inhibitors | AlphaScreen HP1-beta / biotin-H3K9me3 peptide binding; also: potency is read from the fitted curve at half-maximal effect; nearly all actives have a fitted effect of over 70% in size
Target sequence (P83916 whole entry, looked up): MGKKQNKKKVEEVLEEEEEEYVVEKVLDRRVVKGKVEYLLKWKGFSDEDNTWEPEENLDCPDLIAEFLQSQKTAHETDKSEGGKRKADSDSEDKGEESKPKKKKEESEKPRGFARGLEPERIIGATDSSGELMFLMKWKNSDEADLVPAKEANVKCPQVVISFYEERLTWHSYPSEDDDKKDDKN
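AlphaScreen: HP1-beta (50 nM) preformed 30 min with biotin-H3(1-18)K9me3 peptide (50 nM) in PBS pH 7.4, 0.01% Tween-20. Compound added for 30 min at RT, then streptavidin donor/nickel chelate acceptor beads (10 ug/mL) for 30 min.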
The depositor's hits bear a star; [ ] = another dose, or the depositor's remark. Unless noted, calls follow the shape of the dose curve; as a rule, active = well fitted curve in the direction sought with a large enough effect; inconclusive = small, poorly fitted or top-dose-only effect, or another doubt; inactive = no such curve, though single readings can be large; an effect the other way counts as inactive or inconclusive.

`Cc1ccccc1NC(=O)Cc1nc(COC(=O)c2cc(Cl)ccc2O)cs1` gave PI5P4Ka inh -5, GCN5L2 inh 1%, PLK1 PBD inh 0%, JMJD2A Tudor -2%, BAZ2B block -5% and HP1b binding inh 32%.
c1ccc2c(c1)ncn2Cc1nnc2sc(-c3ccncc3)nn12 was read as GCN5L2 inh -3%, PLK1 PBD inh 12µM*, JMJD2A Tudor inconclusive, BAZ2B block -25% and HP1b binding inh -26%.
For CCOc1cc(C#N)c(NC(=O)c2ccc(OC)c(S(=O)(=O)N3CCN(c4ccccc4)CC3)c2)cc1OCC the results were GCN5L2 inh -8%, JMJD2A Tudor -12%, BAZ2B block -18% and HP1b binding inh 18%.
For CSc1ccc(CCNC(=O)CSc2ccsc2[N+](=O)[O-])cc1 the results were PI5P4Ka inh -51*, GCN5L2 inh -14%, PLK1 PBD inh inconclusive, JMJD2A Tudor -24%[57.1 µM], BAZ2B block -29% and HP1b binding inh 33%.
Cc1ccc(C)c(N2CCN(C(=O)CN3C(=S)NC(C)(C)CC3C)CC2)c1 (centres undefined) was read as PI5P4Ka inh -7, GCN5L2 inh -6%, PLK1 PBD inh 3%, JMJD2A Tudor -12%, BAZ2B block -20% and HP1b binding inh 7%.
O=S1(=O)N=C(Oc2ccc(Cl)cc2)c2ccccc21 was read as JMJD2A Tudor 100µM*.
Screening CCC(C)(C)C1CCC2(CC1)NC(=S)N(c1ccccc1)N2 (centres undefined) returned PI5P4Ka inh 4, GCN5L2 inh -9%, PLK1 PBD inh -9%, JMJD2A Tudor -23%, BAZ2B block inconclusive and HP1b binding inh 39%.
O=C1N=C(N2CCCCC2)S/C1=C/C1=Cc2ccccc2OC1 was read as PI5P4Ka inh -3, GCN5L2 inh -11%, PLK1 PBD inh -10%, JMJD2A Tudor 0%, BAZ2B block -7% and HP1b binding inh 17%.
For COc1cccc2c1cc1c(=O)n(CC(=O)NCCCN3CCN(C)CC3)nc(C)n12 the results were PI5P4Ka inh -3, GCN5L2 inh -29%, PLK1 PBD inh -7%, JMJD2A Tudor -12%, BAZ2B block -9% and HP1b binding inh 30%.
For Cn1c(CCCNC(=O)c2ccccc2)nc2ccccc21 the results were PI5P4Ka inh 1, GCN5L2 inh -1%, PLK1 PBD inh -1%, JMJD2A Tudor -8%, BAZ2B block -3% and HP1b binding inh 40%.
Screening CN1CCN(CCC(=O)N2c3ccccc3Sc3ccc(Cl)cc32)CC1 returned PI5P4Ka inh 0, GCN5L2 inh 2%, PLK1 PBD inh -8%, JMJD2A Tudor inconclusive, BAZ2B block 79µM* and HP1b binding inh -4%.
`COc1ccccc1Nc1nn2c(=O)c3ccc(C(=O)NC4CCC(C)CC4)cc3nc2s1` (centres undefined) gave GCN5L2 inh -4%, JMJD2A Tudor -7%, BAZ2B block -3% and HP1b binding inh 42%.
Screening CCCCc1nc2sc3c(SCCN(C)C)ncnc3c2c2c1CCC2 returned PI5P4Ka inh -6, GCN5L2 inh -7%, PLK1 PBD inh -6%, JMJD2A Tudor 50µM*, BAZ2B block -27% and HP1b binding inh -22%.
For CCCOC(=O)c1c(N)sc2c1CCC2 the results were PI5P4Ka inh -11, GCN5L2 inh -5%, PLK1 PBD inh -29%, JMJD2A Tudor inconclusive, BAZ2B block inconclusive and HP1b binding inh inconclusive.
Screening Cc1nc(N2CCN(c3ccccc3O)CC2)c2c(-c3ccccc3)csc2n1 returned PI5P4Ka inh -1, GCN5L2 inh -5%, PLK1 PBD inh -7%, JMJD2A Tudor inconclusive, BAZ2B block 40µM* and HP1b binding inh inconclusive.
`CC(C)CC(NC(N)=O)C(=O)OCC(=O)Nc1ccc(OC(F)F)cc1` (centres undefined) gave PI5P4Ka inh 1, GCN5L2 inh -12%, PLK1 PBD inh 24µM*, JMJD2A Tudor 40µM*, BAZ2B block -9% and HP1b binding inh 3%.
For COCCN(CC(=O)Nc1ccccc1C(F)(F)F)C(=O)/C=C/c1ccc2ccccc2n1 the results were PI5P4Ka inh -2, GCN5L2 inh -1%, PLK1 PBD inh 0%, JMJD2A Tudor 7%, BAZ2B block -6% and HP1b binding inh 44%.
`O=C(NCc1n[nH]c(=S)n1-c1ccc(Cl)c(Cl)c1)c1ccc(S(=O)(=O)N2CCCCC2)cc1` gave PI5P4Ka inh 3, GCN5L2 inh -4%, PLK1 PBD inh -11%, JMJD2A Tudor -29%, BAZ2B block -27% and HP1b binding inh 14%.
CCCCN(C(=O)C1CC(=O)N(CCc2ccc(OC)c(OC)c2)C1)c1c(N)n(CCCC)c(=O)[nH]c1=O (centres undefined) was read as PI5P4Ka inh 0, GCN5L2 inh -8%, PLK1 PBD inh -15%, JMJD2A Tudor -4%, BAZ2B block -23% and HP1b binding inh 18%.
For CN(C)c1ccc(CC2C(=O)Nc3ccccc32)cc1 (centres undefined) the results were PI5P4Ka inh 3, GCN5L2 inh 2%, PLK1 PBD inh -9%, JMJD2A Tudor 7.1µM*, BAZ2B block inconclusive and HP1b binding inh 28µM*.
For CC(=O)Nc1ccc(NC(=O)C2CCCN2S(=O)(=O)c2ccc3c(c2)CCCC(=O)N3)cc1 (centres undefined) the results were GCN5L2 inh -9%, JMJD2A Tudor 3%, BAZ2B block inconclusive and HP1b binding inh 30%.
`Cc1ccc(C(NC(=O)N2CCOCC2)C(Cl)Cl)cc1F` (centres undefined) gave PI5P4Ka inh 4, GCN5L2 inh -1%, PLK1 PBD inh 27µM*, JMJD2A Tudor -6%, BAZ2B block -2% and HP1b binding inh 2%.
For CC(C)NC(=O)C1CCN(Cc2cccc(OCc3ccccc3)c2)CC1 the results were PI5P4Ka inh 2 and PLK1 PBD inh -9%.
Screening COc1ccc(N2CCN(C(c3ccccc3F)c3sc4nc(-c5ccco5)nn4c3O)CC2)cc1 (centres undefined) returned GCN5L2 inh -3%, JMJD2A Tudor inconclusive, BAZ2B block 40µM* and HP1b binding inh inconclusive.
Cc1cccc2nc(-c3ccco3)c(Nc3ccccc3)n12 was read as PI5P4Ka inh 9, GCN5L2 inh -11%, PLK1 PBD inh -3%, JMJD2A Tudor inconclusive, BAZ2B block 40µM* and HP1b binding inh -4%.

Bioassay records from PubChem BioAssay.
